# Laboratory results from the supplement of paper PMC10849652.
# Targets with a hit are over-represented here; the source holds about 7,900 in all. About 0.6% of all pairs of compound and target were hits. Values without a mark were called inactive.
# Columns and labels:
# Assay in all cases: log2 fold change, soluble protein after heating vs DMSO (PISA); higher = thermal stabilisation; K562 cells, 10 uM, 30 min; active = over 0.2 and 3.5 SD of the protein, either way, in both replicates (recomputed)
# [1] = compound: CS(=O)(=O)c1ccc(-c2cnc(N)c(C(=O)Nc3ccccc3)n2)cc1
# Method in brief: (§1)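 Aliquots of K562 cells (2×10^6 cells/mL) treated with 10 μM compound for 30 min were heated for 3 min over 48°C-58°C. After pooling and extraction in PBS with 0.5% NP-40 at 4°C, soluble protein from a 21,000xg, 90 min spin was quantified by TMTpro 16plex LC-MS/MS with channel sums equalised. Thermal stability is expressed against control samples, from duplicates, as a log2 fold change.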
# [2] = compound: C[C@@H](Oc1cc(-c2cnn(C3CCNCC3)c2)cnc1N)c1c(Cl)ccc(F)c1Cl [crizotinib]
# Method in brief: as §1
# [3] = compound: C[C@@H]1COCCN1C2=NC(=NC(=C2)C3(CC3)S(=O)(=O)C)C4=C5C=CNC5=CC=C4
# Method in brief: as §1
# [4] = compound: C[C@H](C1=CC=C(C=C1)C(=O)NC2=C3C=CNC3=NC=C2)N
# Method in brief: as §1
# [5] = compound: C[C@H](Nc1ncnc2nc[nH]c12)c1cc2cccc(Cl)c2c(=O)n1-c1ccccc1 [duvelisib]
# Method in brief: as §1
# [6] = compound: Cc1cc(Nc2cc(CN3CCOCC3)c3nc(C)c(Cc4ccc(Cl)cc4F)n3n2)n[nH]1 [gandotinib]
# Method in brief: as §1
# [7] = compound: Cc1cc(Nc2cc(N3CCN(C)CC3)nc(Sc3ccc(NC(=O)C4CC4)cc3)n2)n[nH]1 [tozasertib]
# Method in brief: as §1
# [8] = compound: Cc1cc(SCc2sc(-c3ccc(C(F)(F)F)cc3)nc2C)ccc1OCC(=O)O
# Method in brief: as §1
# [9] = compound: Cc1ccc(-n2nc(C(C)(C)C)cc2NC(=O)Nc2ccc(OCCN3CCOCC3)c3ccccc23)cc1 [doramapimod]
# Method in brief: as §1
# [10] = compound: Cc1ccc(C(=O)N(CCCN)[C@@H](c2nc3cc(Cl)ccc3c(=O)n2Cc2ccccc2)C(C)C)cc1 [ispinesib]
# Method in brief: as §1
# [11] = compound: Cc1ccc(NC(=O)c2ccc(CN3CC[C@H](N(C)C)C3)c(C(F)(F)F)c2)cc1Nc1nccc(-c2cncnc2)n1 [bafetinib]
# Method in brief: as §1
# [12] = compound: Cc1cccc(CC(=O)N2CCc3c2ccc(-c2cn(C)c4ncnc(N)c24)c3F)n1
# Method in brief: as §1
# [13] = compound: Cc1cn(-c2cc(NC(=O)c3ccc(C)c(Nc4nccc(-c5cccnc5)n4)c3)cc(C(F)(F)F)c2)cn1 [nilotinib]
# Method in brief: as §1
# [14] = compound: Cc1nc(Nc2n[nH]c3c2CN(C(=O)N[C@H](CN(C)C)c2ccccc2)C3(C)C)c2sccc2n1
# Method in brief: as §1
# [15] = compound: Cc1nc(Nc2ncc(C(=O)Nc3c(C)cccc3Cl)s2)cc(N2CCN(CCO)CC2)n1 [dasatinib]
# Method in brief: as §1
# [16] = compound: Cc1ncc(-c2ccnc(Nc3ccc(S(C)(=O)=O)cc3)n2)n1C(C)C
# Method in brief: as §1
# [17] = compound: Cn1cc(-c2ccc3c(c2)CCN3C(=O)Cc2cccc(C(F)(F)F)c2)c2c(N)ncnc21
# Method in brief: as §1
# [18] = compound: Cn1cc(-c2ccc3nnc(C(F)(F)c4ccc5ncccc5c4)n3n2)cn1
# Method in brief: as §1
# [19] = compound: Cn1cncc1[C@@](N)(c1ccc(Cl)cc1)c1ccc2c(c1)c(-c1cccc(Cl)c1)cc(=O)n2C [tipifarnib]
# Method in brief: as §1
# [20] = compound: FC(F)(F)c1ccc(/C=C/c2nc(COc3ccc(CCCCn4ccnn4)cc3)co2)cc1 [mubritinib]
# Method in brief: as §1
# Chain of UniProt Q9Y6H1 (Q9Y6H1 whole entry, looked up): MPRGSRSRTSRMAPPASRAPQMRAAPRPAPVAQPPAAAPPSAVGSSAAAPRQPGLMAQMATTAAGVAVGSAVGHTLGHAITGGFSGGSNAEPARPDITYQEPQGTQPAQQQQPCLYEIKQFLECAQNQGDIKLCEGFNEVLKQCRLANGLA
# Chain of UniProt O95319 (O95319 whole entry, looked up): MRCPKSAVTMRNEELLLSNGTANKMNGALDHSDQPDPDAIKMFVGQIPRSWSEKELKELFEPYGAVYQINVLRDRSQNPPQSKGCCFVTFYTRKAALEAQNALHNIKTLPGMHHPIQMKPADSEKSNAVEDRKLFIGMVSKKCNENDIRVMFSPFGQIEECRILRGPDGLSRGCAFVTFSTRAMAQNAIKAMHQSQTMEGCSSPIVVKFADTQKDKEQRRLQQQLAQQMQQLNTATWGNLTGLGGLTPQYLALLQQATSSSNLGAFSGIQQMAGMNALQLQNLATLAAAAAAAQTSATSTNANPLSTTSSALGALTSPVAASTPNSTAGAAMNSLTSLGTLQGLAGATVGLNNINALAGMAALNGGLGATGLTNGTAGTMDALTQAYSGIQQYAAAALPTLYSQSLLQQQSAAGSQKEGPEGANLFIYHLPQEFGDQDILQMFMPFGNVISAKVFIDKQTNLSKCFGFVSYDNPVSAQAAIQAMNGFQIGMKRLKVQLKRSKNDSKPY
# Chain of UniProt Q8N1A6 (Q8N1A6 whole entry, looked up): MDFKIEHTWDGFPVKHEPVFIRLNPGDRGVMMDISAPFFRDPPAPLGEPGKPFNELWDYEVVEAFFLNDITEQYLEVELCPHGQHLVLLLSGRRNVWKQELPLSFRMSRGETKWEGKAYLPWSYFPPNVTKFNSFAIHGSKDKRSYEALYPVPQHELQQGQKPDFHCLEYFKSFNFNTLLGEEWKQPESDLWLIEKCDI
# Chain of UniProt Q00587 (Q00587 whole entry, looked up): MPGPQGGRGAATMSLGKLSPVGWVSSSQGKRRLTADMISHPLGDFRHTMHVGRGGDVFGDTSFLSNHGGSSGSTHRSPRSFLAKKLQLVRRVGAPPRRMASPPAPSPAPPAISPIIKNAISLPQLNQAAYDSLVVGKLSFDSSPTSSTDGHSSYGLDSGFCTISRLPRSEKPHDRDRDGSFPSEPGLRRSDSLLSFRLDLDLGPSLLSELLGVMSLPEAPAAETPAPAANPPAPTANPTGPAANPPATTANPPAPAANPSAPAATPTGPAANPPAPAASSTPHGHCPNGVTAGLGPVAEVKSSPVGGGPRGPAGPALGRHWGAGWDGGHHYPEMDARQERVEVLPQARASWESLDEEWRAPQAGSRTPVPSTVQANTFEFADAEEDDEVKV
# Chain of UniProt O43405 (O43405 whole entry, looked up): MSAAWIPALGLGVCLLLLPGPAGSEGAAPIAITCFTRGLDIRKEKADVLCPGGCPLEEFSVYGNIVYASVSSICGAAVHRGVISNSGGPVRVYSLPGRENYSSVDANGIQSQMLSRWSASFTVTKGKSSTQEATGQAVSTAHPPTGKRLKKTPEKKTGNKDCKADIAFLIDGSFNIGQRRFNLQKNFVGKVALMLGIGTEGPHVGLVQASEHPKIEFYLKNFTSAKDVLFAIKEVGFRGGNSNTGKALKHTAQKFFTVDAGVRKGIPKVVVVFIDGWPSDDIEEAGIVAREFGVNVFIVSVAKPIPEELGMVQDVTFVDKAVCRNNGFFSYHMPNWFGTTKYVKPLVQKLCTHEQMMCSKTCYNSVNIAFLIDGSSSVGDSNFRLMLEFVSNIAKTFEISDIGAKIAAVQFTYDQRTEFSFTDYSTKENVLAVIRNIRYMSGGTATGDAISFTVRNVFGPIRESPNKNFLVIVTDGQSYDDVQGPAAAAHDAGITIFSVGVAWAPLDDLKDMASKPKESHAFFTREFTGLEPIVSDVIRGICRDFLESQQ
# Chain of UniProt Q86X95 (Q86X95 whole entry, looked up): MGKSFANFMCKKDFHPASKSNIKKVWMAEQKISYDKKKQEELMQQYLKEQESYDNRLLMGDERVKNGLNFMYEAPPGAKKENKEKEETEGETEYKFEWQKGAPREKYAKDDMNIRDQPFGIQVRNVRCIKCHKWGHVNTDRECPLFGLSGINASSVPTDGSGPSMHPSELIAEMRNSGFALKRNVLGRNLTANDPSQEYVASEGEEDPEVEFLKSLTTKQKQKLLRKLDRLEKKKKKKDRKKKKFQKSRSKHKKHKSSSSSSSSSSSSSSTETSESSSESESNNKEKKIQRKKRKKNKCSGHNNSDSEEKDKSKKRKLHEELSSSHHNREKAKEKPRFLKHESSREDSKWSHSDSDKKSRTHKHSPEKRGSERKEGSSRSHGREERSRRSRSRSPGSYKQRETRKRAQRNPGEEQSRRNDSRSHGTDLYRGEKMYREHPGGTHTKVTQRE
# Chain of UniProt Q5T6V5 (Q5T6V5 whole entry, looked up): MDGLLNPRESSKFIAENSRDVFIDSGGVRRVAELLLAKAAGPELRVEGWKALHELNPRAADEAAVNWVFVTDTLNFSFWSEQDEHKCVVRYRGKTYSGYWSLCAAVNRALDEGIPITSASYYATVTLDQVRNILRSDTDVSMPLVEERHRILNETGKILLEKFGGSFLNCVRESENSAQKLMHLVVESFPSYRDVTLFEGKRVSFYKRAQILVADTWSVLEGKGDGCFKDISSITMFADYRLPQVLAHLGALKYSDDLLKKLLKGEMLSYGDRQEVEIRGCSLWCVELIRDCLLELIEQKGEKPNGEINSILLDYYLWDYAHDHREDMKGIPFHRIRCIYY
# Chain of UniProt A5YKK6 (A5YKK6 whole entry, looked up): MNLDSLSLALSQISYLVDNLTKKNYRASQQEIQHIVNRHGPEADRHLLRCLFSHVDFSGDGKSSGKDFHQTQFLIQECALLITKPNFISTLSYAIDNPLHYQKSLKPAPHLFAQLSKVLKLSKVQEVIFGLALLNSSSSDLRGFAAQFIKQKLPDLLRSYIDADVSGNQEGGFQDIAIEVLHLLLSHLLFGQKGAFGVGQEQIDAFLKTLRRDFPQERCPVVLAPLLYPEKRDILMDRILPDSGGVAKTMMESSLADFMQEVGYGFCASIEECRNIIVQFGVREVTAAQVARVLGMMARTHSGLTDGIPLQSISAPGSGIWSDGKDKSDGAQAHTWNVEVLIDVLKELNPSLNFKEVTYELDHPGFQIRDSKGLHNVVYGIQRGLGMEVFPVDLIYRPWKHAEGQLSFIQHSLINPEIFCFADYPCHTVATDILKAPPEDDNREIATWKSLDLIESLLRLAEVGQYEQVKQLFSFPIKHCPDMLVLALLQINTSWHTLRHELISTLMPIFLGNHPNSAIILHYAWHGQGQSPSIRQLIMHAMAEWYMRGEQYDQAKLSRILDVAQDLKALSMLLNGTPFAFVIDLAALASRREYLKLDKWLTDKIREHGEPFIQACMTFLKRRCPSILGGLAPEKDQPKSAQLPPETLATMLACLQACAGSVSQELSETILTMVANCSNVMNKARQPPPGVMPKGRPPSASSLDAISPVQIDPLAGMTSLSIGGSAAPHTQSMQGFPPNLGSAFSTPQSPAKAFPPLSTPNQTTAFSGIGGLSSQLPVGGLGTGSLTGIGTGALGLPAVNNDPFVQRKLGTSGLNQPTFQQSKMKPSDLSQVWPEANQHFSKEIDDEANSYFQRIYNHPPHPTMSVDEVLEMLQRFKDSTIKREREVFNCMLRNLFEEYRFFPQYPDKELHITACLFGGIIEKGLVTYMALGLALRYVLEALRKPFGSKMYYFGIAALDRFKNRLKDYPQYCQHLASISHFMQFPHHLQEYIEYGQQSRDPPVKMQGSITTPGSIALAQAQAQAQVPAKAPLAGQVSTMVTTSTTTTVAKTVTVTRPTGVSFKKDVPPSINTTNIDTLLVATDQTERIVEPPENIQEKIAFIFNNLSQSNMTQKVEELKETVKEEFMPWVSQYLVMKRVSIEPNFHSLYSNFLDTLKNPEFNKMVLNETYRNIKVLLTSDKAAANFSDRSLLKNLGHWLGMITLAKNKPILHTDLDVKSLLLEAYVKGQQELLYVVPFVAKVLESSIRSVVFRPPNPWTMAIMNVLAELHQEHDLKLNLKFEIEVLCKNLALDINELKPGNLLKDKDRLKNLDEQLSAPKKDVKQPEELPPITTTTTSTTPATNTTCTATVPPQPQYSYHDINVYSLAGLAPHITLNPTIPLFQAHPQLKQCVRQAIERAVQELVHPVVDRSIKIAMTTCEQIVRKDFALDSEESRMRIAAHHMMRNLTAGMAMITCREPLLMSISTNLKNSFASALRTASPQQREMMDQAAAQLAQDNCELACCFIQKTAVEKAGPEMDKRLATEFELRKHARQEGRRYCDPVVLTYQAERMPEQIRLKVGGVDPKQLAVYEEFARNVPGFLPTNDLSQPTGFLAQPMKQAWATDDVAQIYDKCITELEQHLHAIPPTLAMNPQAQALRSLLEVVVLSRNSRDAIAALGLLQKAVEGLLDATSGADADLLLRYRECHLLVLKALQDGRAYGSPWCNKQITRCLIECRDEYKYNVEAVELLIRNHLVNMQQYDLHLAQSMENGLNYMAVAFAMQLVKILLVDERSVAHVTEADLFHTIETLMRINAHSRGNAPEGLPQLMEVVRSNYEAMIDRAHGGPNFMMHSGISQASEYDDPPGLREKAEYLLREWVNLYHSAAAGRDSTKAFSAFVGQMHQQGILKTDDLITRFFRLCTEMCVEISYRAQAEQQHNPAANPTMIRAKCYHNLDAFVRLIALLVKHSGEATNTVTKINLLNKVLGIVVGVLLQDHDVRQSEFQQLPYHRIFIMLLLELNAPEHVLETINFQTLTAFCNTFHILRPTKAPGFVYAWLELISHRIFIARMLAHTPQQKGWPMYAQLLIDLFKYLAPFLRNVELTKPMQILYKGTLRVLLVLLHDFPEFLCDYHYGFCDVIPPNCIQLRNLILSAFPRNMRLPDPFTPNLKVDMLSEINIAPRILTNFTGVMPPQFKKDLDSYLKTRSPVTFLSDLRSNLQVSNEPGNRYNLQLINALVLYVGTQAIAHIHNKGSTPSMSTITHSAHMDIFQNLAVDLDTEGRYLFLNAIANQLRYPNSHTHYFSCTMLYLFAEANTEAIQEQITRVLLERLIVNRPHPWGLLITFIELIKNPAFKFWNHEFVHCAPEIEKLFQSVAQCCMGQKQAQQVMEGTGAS
Target,log2 fold change [1],log2 fold change [2],log2 fold change [3],log2 fold change [4],log2 fold change [5],log2 fold change [6],log2 fold change [7],log2 fold change [8],log2 fold change [9],log2 fold change [10],log2 fold change [11],log2 fold change [12],log2 fold change [13],log2 fold change [14],log2 fold change [15],log2 fold change [16],log2 fold change [17],log2 fold change [18],log2 fold change [19],log2 fold change [20]
CD53 (UniProt P19397),0.101,0.047,0.005,-0.084,0.234,-0.016,-0.165,-0.11,0.103,0.023,0.091,-0.418 (active),0.069,0.002,0.078,-0.003,0.145,0.125,0.057,0.081
COCH (UniProt O43405),-0.051,-0.05,-0.033,-0.016,-0.052,0.059,0.154,-0.053,0.052,-0.042,0.076,-0.17,0.2,-0.288,0.179,-0.262,-0.069,-0.005,0.07,-0.062
CELF2 isoform 3 (UniProt O95319),-0.107,0.098,0.006,-0.038,-0.027,-0.027,-0.054,0.102,0.05,-0.066,0.014,-0.005,-0.001,0.013,-0.005,0.079,-0.022,-0.059,-0.062,-0.006
C4orf33 (UniProt Q8N1A6),0.025,-0.098,0.001,-0.209,0.033,0.019,-0.093,0.005,-0.003,-0.038,-0.143,0.01,0.03,-0.024,-0.002,-0.1,0.056,0.031,-0.007,0.054
CSNK1D (UniProt P48730),0.12,-0.103,-0.246,0.055,-0.039,0.054,-0.028,0.069,0.109,-0.116,0.1,0.064,-0.025,0.073,0.119,0.241,-0.083,-0.042,0.051,-0.148
CNOT1 (UniProt A5YKK6),0.006,-0.087,-0.034,0.033,0.013,-0.043,0.045,0.076,-0.025,-0.038,0.009,0.033,-0.066,-0.058,-0.106,-0.014,0.023,-0.035,-0.061,0.052
CCDC167 (UniProt Q9P0B6),-0.08,0.025,0.071,0.135,0.263,0.181,-0.121,-0.214,0.034,-0.344 (active),-0.024,-0.057,-0.03,-0.035,0.193,0.026,-0.185,-0.018,0.142,-0.043
CHCHD2 (UniProt Q9Y6H1),0,0.161,-0.017,-0.075,0.097,-0.107,0.059,-0.016,-0.037,0.066,-0.026,-0.002,0.037,0.029,0.075,-0.086,0.116,-0.02,-0.06,0.04
CHERP (UniProt Q8IWX8),-0.087,-0.108,0.109,0.009,-0.025,-0.047,0.08,0.138,0.01,-0.004,0.057,0.092,-0.13,-0.353,-0.086,0.011,0.011,0.025,0.005,-0.07
CDC42EP1 (UniProt Q00587),-0.006,-0.566 (active),0.019,-0.041,-0.061,-0.524 (active),-0.192,0.073,0.076,-0.327,-0.115,0.092,-0.072,-0.59 (active),-0.2,-0.211,0.079,0.051,0.049,0.007
CALB1 (UniProt P05937),0.033,-0.166,0.015,-0.039,-0.031,-0.038,0.022,0.017,-0.006,-0.105,-0.076,-0.018,-0.018,0.025,0.014,-0.015,0.013,0.046,0,0.01
CDC123 (UniProt O75794),-0.001,-0.246 (active),0.074,-0.032,0.159,0.044,-0.049,0.115,0.003,0.013,0.015,-0.013,-0.084,0.079,-0.032,0.018,0.029,-0.04,-0.031,-0.006
CLCN3 (UniProt P51790),-0.05,-0.191,0.012,-0.003,0.046,-0.062,0.04,-0.006,-0.03,-0.549 (active),-0.112,-0.022,-0.007,0.04,0.019,-0.027,0.03,0.049,0.015,0.024
CIR1 (UniProt Q86X95),-0.039,0.03,-0.187,0.544 (active),-0.114,0.295,0,0.015,0.092,-0.063,0.001,-0.091,,,0.079,,-0.131,-0.06,0.223,-0.113
COX6B1 (UniProt P14854),-0.001,0.184,0.195,0,0.163,-0.027,0.105,0,-0.06,0.226,-0.081,-0.023,-0.02,-0.01,0.019,-0.027,0.228,0.377 (active),-0.044,0.054
C9orf64 (UniProt Q5T6V5),0.049,-0.329,0.091,0,0.096,-0.128,-0.012,0.097,-0.005,-0.207,0.031,0.218,-0.045,-0.094,-0.197,-0.04,0.079,0.085,-0.163,0.282
